# Screening results from PubChem BioAssay.
# Compounds with a hit are over-represented: about 7.3% of the library has one in this group of screens.
# Rab9 prom act: activates the Rab9 promoter | Huh7 Rab9 promoter-luciferase reporter, luminescence, 24 h | Potency, µM (top dose mostly 9.22 µM), without a hit: top-dose activation, negative = inhibition, actives largely listed as activators | 2.8% of 320,000 active | AID 485297; note: % of control where 0% means no effect; nearly all actives have a fitted effect of over 60% in size
#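 Cells were plated at 1500 per well in reduced-serum medium with 10% FBS and left 2 h. Compound in DMSO was then added for 24 h at 37 °C. Reporter signal was read by luminescence after 10 min with luciferase detection reagent.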
# FLuc modulator: firefly luciferase modulation, counter-screen for miR-21 project; purified FLuc, Km substrates, luminescence inhibition; Potency, µM (series often up to 57.5 µM), inactives show at the top dose activity change, negative = inhibition, actives largely listed as inhibitors; 6.9% of 360,000 active; P08659; AID 588342;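 note: plate controls were vehicle for no effect and reference inhibitor for full effect; nearly all actives have a fitted effect of over 55% in size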
# Target sequence (P08659 whole entry, looked up): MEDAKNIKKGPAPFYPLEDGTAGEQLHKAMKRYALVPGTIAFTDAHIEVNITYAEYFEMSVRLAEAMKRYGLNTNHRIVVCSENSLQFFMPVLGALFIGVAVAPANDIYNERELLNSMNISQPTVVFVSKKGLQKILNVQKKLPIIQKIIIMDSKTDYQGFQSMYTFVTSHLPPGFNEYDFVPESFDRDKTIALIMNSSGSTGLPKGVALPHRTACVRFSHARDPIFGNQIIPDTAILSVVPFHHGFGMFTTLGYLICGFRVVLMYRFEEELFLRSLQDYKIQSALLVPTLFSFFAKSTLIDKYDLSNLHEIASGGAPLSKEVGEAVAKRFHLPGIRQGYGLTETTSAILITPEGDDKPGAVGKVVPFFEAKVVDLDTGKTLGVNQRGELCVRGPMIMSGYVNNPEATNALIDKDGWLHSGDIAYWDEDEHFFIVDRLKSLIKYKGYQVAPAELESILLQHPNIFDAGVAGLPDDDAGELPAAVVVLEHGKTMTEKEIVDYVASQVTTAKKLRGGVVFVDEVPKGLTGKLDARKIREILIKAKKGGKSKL
#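 Biochemical qHTS of compounds, final roughly 60 µM downward over six points, against 10 nM purified firefly luciferase using Km concentrations of substrates (10 uM D-luciferin, 10 uM ATP) in Tris acetate pH 7.5 buffer; luminescence output.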
# ELG1 genotoxic: genotoxicity induction in ELG1-luciferase HEK293T cells. HEK293T ELG1-luciferase reporter, luminescence, 16 h. Potency, µM (titrated, usually from 46 µM), without a hit: at the highest dose activity change, positive = activation, most hits filed as activators. 1.3% of 330,000 active; note: % of control where 0% means no effect; nearly all actives have a fitted effect of over 60% in size
#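 After overnight (16 hr) compound treatment at 37 °C, ELG1-luciferase HEK293T cells were lysed with ONE-Glo; luminescence quantified 30 min later at room temperature.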
# p53 reactivator: re-activators of mutant p53; H1299 p53-A138V BP100-luciferase reporter, luminescence, 24 h; Potency, µM (highest dose often 92.2 µM), for inactives: top-dose activity change, positive = activation, hits mostly activators; 0.063% of 320,000 active; note: % of control where 0% means no effect; nearly all actives have a fitted effect of over 45% in size
#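 p53-null H1299 cells stably carrying temperature-sensitive p53-A138V and a BP100-luciferase reporter were pinned with compounds (4-point, 1:5 series) and held 24 hrs at 37 deg C. Luminescence was read 10 min after detection reagent.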
# SMN2 splice enh: enhancers of SMN2 splice variant expression | HEK293 SMN2-luciferase splicing reporter, luminescence, 30-36 h | Potency, µM (doses to about 46.1 µM), for inactives: at the highest dose activity change, positive = activation, most hits filed as activators | 2.8% of 210,000 active | AID 1458; note: % of control where 0% means no effect; nearly all actives have a fitted effect of over 55% in size
#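 HEK293 cells carry an SMN2 […]–luciferase reporter in which exon 7 inclusion puts luciferase in frame. Cells were plated 10-12 h before compound addition, then incubated 30-36 h at 37C. ONE-Glo luminescence was read; sodium butyrate at 4.5 mM final served as control.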
# NPC1 promoter act: activators of NPC1 promoter. Huh7 NPC1 promoter luciferase reporter, 24 h. Potency, µM (doses to about 9.22 µM), for inactives: at the top dose activation, actives largely listed as activators. 2.4% of 320,000 active. AID 485313; note: % of control where 0% means no effect; nearly all actives have a fitted effect of over 60% in size
#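 Luciferase expression driven by the NPC1 promoter was measured in stably transfected Huh7 cells after a 24 h compound incubation, using a luciferase reagent and a luminescence read.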
# Active calls of the source: *; u = inconclusive; x = no result given; [ ] = remark or other dose. Calls come from the whole dose curve; as a rule, active = well fitted curve in the direction sought with a large enough effect; inconclusive = small, poorly fitted or top-dose-only effect, or another doubt; inactive = no such curve, though single readings can be large; an effect the other way counts as inactive or inconclusive. Potency is the fitted concentration of half-maximal effect.
SMILES,Rab9 prom act,FLuc modulator,ELG1 genotoxic,p53 reactivator,SMN2 splice enh,NPC1 promoter act
COc1cc2c(cc1NC(=O)c1cccnc1)oc1ccccc12,u,15µM*,u,14%,u,u
O=C(c1cc(-c2cccs2)on1)N1CCc2ccccc2C1,2%,19µM*,6%,u,0%,-3%
CCc1ccc(-n2nc3cc(C)c(NC(=O)c4cc(OC)cc(OC)c4)cc3n2)cc1,x,1.3µM*,x,x,2%,x
CCOC(=O)c1ccc(NC(=O)Oc2cc(C)c(Cl)cc2C(C)C)cc1,4.5µM*,-9%,5%,7%,x,2%
CCOc1ccc(Cc2n[nH]c(=S)n2N)cc1,2%,7%,-2%,-8%,u,1%
O=C(CSc1nc(-c2ccc(F)cc2)nc2ccc(F)cc12)Nc1cccc(C(=O)O)c1,-5%,u,0%,-3%,-11%,-2%
COC(=O)N1CCC2(CCCN(C(=O)Nc3cccc(F)c3)C2)CC1,x,x,x,x,-2%,x
COC(=O)CCCCCn1c(-c2ccccc2)cn2c3c(=O)n(C)c(=O)n(C)c3nc12,x,-3%,x,x,11%,x
O=C1O/C(=C\c2ccccc2)c2ccccc21,-3%,12µM*,1%,-3%,-5%,-3%
COc1cc(-c2cc3nc(C)c(C)c(=O)n3[nH]2)cc(OC)c1OC,-6%,-5%,0%,1%,-4%,0%
CCOC(=O)C(=CNc1ccc(C(F)(F)F)cc1Cl)C(=O)OCC,3%,13µM*,-1%,0%,x,2%
Cc1cc(C)c2c(n1)nn1c(NCCCn3ccnc3)cc(C)nc21,-1%,2%,3%,-5%,33%,-2%
COCCOC(=O)N/C=C\c1nc2ccccc2c(=O)[nH]1,0%,u,6%,u,18%,-7%
O=C(N/N=C(\c1ccccc1)c1cccnc1)c1cc(O)ccc1O,13%,3%,0%,1%,x,-2%
CCOC(=O)C1CCN(c2cc3c(cc2NC(=O)c2ccc(Cl)cc2)n(C)c(=O)n3C)CC1,x,2%,x,x,-3%,x
O=C(Nc1ccc2c(c1)C(=O)N(CC1CCCO1)C2=O)c1cccc(Br)c1 (configuration not stated),11%,11µM*,-4%,2%,-17%,0%
COc1ccc(C2=NC(c3ccccc3)=Nc3ccc(C)cc3N2)cc1,x,u,x,x,12%,x
CCc1ccccc1-n1c(C)nc2cc(C(=O)NCCc3ccc(Cl)cc3)ccc21,x,-11%,x,x,x,x
CCc1c(C)sc2c1CCN(Cc1ccc(F)cc1)C2c1ccccc1 (configuration not stated),x,2%,x,x,x,x
CC(C)(C)c1ccc(NC(=O)c2ccc(=O)[nH]n2)cc1,0.79µM*,3µM*,u,u,x,0.71µM*
CCCOC(=O)/C(C(N)=NCc1ccccc1)=C(\O)OCCC,-6%,2%,-12%,5%,-13%,-1%
Cc1cc(SCC(=O)c2ccc(Cl)cc2)nc(=O)[nH]1,1.6µM*,4.8µM*,u,x,x,1.3µM*
CC1=C(c2ccc(C)cc2)S(=O)(=O)NC1=NCc1cccc(F)c1,x,-9%,x,x,x,x
Cc1cc2nc(-c3cccc(NC(=O)COc4ccc(C(C)C)cc4)c3)oc2cc1C,x,1.5µM*,x,x,12%,x
COc1cccc(/C=N/N2CCOCC2)c1O,u,6.7µM*,u,u,x,30%
SMILES,Rab9 prom act,FLuc modulator,ELG1 genotoxic,p53 reactivator,SMN2 splice enh,NPC1 promoter act
O=C(N=c1nc2ccccn2s1)c1ccccc1,u,0.19µM*,0.13µM*,u,1.8µM*,0.89µM*
COc1cccc(Nc2ccc(N3CCCCC3)cc2)c1OC,2.8µM*,u,u,u,x,3.5µM*
COc1cccc(CNC(=O)C2CCCN(S(=O)(=O)c3ccc4c(ccn4C)c3)C2)c1OC (configuration not stated),x,5%,x,x,x,x
Cn1ccsc1=NC(=O)c1ccc(OC(F)(F)F)cc1,4.5µM*,9.5µM*,u,10%,x,u
c1ccc2c(c1)nc(N1CCOCC1)c1c3ccccc3[nH]c21,-3%,-18%,-7%,16%,-27%,0%
Cc1cc2c(Nc3ccc(O)cc3)ncnc2s1,7%,-19%,u,-85%,x,11%
CCOC(=O)[C@H]1[C@H]2COc3cc(OC)ccc3[C@@H]2N2C(=O)c3c(C)cc(C)cc3NC(=O)[C@@]12C,x,x,-1%,-10%,x,x
Cc1csc(NC(=S)NC(=O)c2ccccc2)n1,u,13µM*,21µM*,u,x,u
O=C1C=C(c2ccccc2)OC(=O)C1C(=O)c1ccccc1 (configuration not stated),4%,24µM*,2%,3%,-8%,2%
CCn1c(-c2ccc(F)cc2)cnc1SCC(=O)N1CCCCC1C (configuration not stated),u,11µM*,6.5µM*,u,1%,u
CCOC(=O)c1ccccc1NC(=O)CSc1ccc(-c2sc(-c3ccccc3)nc2C)nn1,x,-7%,x,x,x,x
CCC(C)NC(=O)C1CCC(CNS(=O)(=O)c2ccccc2)CC1 (configuration not stated),0%,-2%,-2%,1%,x,-3%
CCOc1ccc2nc(NC(=O)c3cnc(C)cn3)sc2c1,18%,6µM*,0%,-3%,-27%,24%
CCC(=O)N1CCc2cc(CNS(=O)(=O)c3cc(Cl)ccc3OC)ccc21,x,-2%,x,x,x,x
CCOC(=O)CSc1nc(-c2ccc(C)cc2C)cc(-c2ccccc2)c1C#N,x,-4%,x,x,-7%,x
Cc1cccc(-c2nc3c4ccccc4nc(NCc4ccccc4Cl)n3n2)c1,x,u,x,x,29%,x
CCOC(=O)c1c(C)[nH]c(C2=NNC(=Nc3ccccc3OC)SC2)c1C,u,9.5µM*,-1%,u,11µM*,2.5µM*
COc1ccccc1N1CCN(C(=O)C2CCN(S(=O)(=O)c3cn(C)cn3)CC2)CC1,x,-1%,x,x,x,x
Cc1cc(C(=O)Nc2ccc(Cl)cc2)c(C)n1Cc1cccs1,0.32µM*,0.6µM*,2.3µM*,u,x,0.71µM*
COc1cccc(/C=C/c2ccccn2)c1O,2.8µM*,3µM*,7.3µM*,u,x,1.3µM*
c1cncc(-c2noc(-c3cccc4ccccc34)n2)c1,u,7.6µM*,8.2µM*,u,8%,16%
